According to article PMC5540273 (PLoS ONE, 2017):

Experiments:
Settings in all cases: concentration: 1 μM,replicates: in singlicate; n = 1
[1] = test system: EPHA7
[2] = test system: EPHA8
[3] = test system: EPHB1
[4] = test system: EPHB2
[5] = test system: EPHB3
[6] = test system: EPHB4
[7] = test system: EPHB6
[8] = test system: ERBB2
[9] = test system: ERBB3
[10] = test system: ERBB4
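Also: KINOMEscan kinase panel screen.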

SMILES: FC(F)(F)c1cc(Br)cc(Nc2nccc(-c3cnn4ncccc34)n2)c1 [GW810578]
- %Inh [1]: 0%
- %Inh [2]: 0%
- %Inh [3]: 0%
- %Inh [4]: 9%
- %Inh [5]: 17%
- %Inh [6]: 0%
- %Inh [7]: 48%
- %Inh [8]: 0%
- %Inh [9]: 1%
- %Inh [10]: 0%

SMILES: CC(=O)c1c(-c2ccncc2)[nH]c(-c2ccncc2)c1C [GW493036]
- %Inh [1]: 1%
- %Inh [2]: 6%
- %Inh [3]: 12%
- %Inh [4]: 0%
- %Inh [5]: 3%
- %Inh [6]: 18%
- %Inh [7]: 0%
- %Inh [8]: 0%
- %Inh [9]: 17%
- %Inh [10]: 34%

SMILES: NC(=O)c1ccc(-c2cc3ncnc(SCC(=O)O)c3s2)cc1
- %Inh [1]: 0%
- %Inh [2]: 0%
- %Inh [3]: 0%
- %Inh [4]: 0%
- %Inh [5]: 26%
- %Inh [6]: 1%
- %Inh [7]: 62%
- %Inh [8]: 33%
- %Inh [9]: 0%
- %Inh [10]: 10%

SMILES: C[C@@H]1CNc2c(sc3ccc4nc(-c5ccncc5)ccc4c23)C(=O)N1
- %Inh [1]: 0%
- %Inh [2]: 0%
- %Inh [3]: 0%
- %Inh [4]: 0%
- %Inh [5]: 20%
- %Inh [6]: 17%
- %Inh [7]: 18%
- %Inh [8]: 14%
- %Inh [9]: 10%
- %Inh [10]: 0%

SMILES: O=C(Nc1ccc(Oc2ccc3nc(NC(=O)C4CC4)cn3n2)c(F)c1)c1cccn(-c2ccccc2)c1=O
- %Inh [1]: 0%
- %Inh [2]: 79%
- %Inh [3]: 39%
- %Inh [4]: 60%
- %Inh [5]: 6%
- %Inh [6]: 35%
- %Inh [7]: 77%
- %Inh [8]: 15%
- %Inh [9]: 30%
- %Inh [10]: 1%

SMILES: O=C(Nc1cccc(C(F)(F)F)c1)c1cccc(Oc2ccc3nccn3n2)c1
- %Inh [1]: 5%
- %Inh [2]: 27%
- %Inh [3]: 20%
- %Inh [4]: 9%
- %Inh [5]: 12%
- %Inh [6]: 23%
- %Inh [7]: 12%
- %Inh [8]: 0%
- %Inh [9]: 40%
- %Inh [10]: 0%

SMILES: CN(c1ccccc1CNc1nc(Nc2ccc3c(c2)CC(=O)N3)ncc1C(F)(F)F)S(C)(=O)=O
- %Inh [1]: 61%
- %Inh [2]: 0%
- %Inh [3]: 11%
- %Inh [4]: 4%
- %Inh [5]: 0%
- %Inh [6]: 0%
- %Inh [7]: 38%
- %Inh [8]: 0%
- %Inh [9]: 0%
- %Inh [10]: 0%

SMILES: C[C@@H](Oc1cc(-n2cnc3cc(-c4ccncc4)ccc32)sc1C(N)=O)c1ccccc1Cl [GSK479719]
- %Inh [1]: 8%
- %Inh [2]: 15%
- %Inh [3]: 9%
- %Inh [4]: 0%
- %Inh [5]: 18%
- %Inh [6]: 12%
- %Inh [7]: 0%
- %Inh [8]: 0%
- %Inh [9]: 0%
- %Inh [10]: 0%
